Sfp PPTase inh: Sfp phosphopantetheinyl transferase inhibition. Biochemical Sfp PPTase activity, qHTS. Potency, µM, usual class: inhibitors. 310,000 compounds, 3.5% hits;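 note: the enzyme is Sfp with the accession as filed and its product quenches rhodamine fluorescence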
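With Hepes-Na pH 7.6 buffer containing 10 mM MgCl2, Sfp (15 nM) modified BHQ-2-YbbR (12.5 uM) using rhodamine-CoA (5 uM). Two reads 30 minutes apart at 525/598 nm yielded each well's rate.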
G9a inh: G9a (human) methyltransferase inhibition | G9a H3K9 monomethylation, AlphaScreen, 2 h | Potency, µM (highest dose often 102 µM), most hits filed as inhibitors | 350,000 compounds, 8.8% hits; note: nearly all actives have a fitted effect of over 75% in size
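Step 1: enzyme (final 20 nM) with compound, 15 min RT. Step 2: substrate peptide 500 nM and SAM 20 uM, 2 h RT. Step 3: anti-H3K9me1 antibody and AlphaScreen beads, 10 min, then plate read.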
JMJD2A Tudor: JMJD2A Tudor domain (human) inhibition. O75164. AlphaScreen JMJD2A-Tudor / H3K4me3 peptide binding. Potency, µM (titrated, usually from 114 µM), usual class: inhibitors. 390,000 compounds, 4.4% hits; note: nearly all actives have a fitted effect of over 50% in size
BAZ2B block: blocks human BAZ2B; Potency, µM (top dose mostly 114 µM), most hits filed as inhibitors; 360,000 compounds, 4.4% hits; Q9UIF8; AlphaScreen BAZ2B-H3K14Ac peptide displacement; AID 504333; note: nearly all actives have a fitted effect of over 60% in size
Target sequence (Q9UIF8 whole entry, looked up): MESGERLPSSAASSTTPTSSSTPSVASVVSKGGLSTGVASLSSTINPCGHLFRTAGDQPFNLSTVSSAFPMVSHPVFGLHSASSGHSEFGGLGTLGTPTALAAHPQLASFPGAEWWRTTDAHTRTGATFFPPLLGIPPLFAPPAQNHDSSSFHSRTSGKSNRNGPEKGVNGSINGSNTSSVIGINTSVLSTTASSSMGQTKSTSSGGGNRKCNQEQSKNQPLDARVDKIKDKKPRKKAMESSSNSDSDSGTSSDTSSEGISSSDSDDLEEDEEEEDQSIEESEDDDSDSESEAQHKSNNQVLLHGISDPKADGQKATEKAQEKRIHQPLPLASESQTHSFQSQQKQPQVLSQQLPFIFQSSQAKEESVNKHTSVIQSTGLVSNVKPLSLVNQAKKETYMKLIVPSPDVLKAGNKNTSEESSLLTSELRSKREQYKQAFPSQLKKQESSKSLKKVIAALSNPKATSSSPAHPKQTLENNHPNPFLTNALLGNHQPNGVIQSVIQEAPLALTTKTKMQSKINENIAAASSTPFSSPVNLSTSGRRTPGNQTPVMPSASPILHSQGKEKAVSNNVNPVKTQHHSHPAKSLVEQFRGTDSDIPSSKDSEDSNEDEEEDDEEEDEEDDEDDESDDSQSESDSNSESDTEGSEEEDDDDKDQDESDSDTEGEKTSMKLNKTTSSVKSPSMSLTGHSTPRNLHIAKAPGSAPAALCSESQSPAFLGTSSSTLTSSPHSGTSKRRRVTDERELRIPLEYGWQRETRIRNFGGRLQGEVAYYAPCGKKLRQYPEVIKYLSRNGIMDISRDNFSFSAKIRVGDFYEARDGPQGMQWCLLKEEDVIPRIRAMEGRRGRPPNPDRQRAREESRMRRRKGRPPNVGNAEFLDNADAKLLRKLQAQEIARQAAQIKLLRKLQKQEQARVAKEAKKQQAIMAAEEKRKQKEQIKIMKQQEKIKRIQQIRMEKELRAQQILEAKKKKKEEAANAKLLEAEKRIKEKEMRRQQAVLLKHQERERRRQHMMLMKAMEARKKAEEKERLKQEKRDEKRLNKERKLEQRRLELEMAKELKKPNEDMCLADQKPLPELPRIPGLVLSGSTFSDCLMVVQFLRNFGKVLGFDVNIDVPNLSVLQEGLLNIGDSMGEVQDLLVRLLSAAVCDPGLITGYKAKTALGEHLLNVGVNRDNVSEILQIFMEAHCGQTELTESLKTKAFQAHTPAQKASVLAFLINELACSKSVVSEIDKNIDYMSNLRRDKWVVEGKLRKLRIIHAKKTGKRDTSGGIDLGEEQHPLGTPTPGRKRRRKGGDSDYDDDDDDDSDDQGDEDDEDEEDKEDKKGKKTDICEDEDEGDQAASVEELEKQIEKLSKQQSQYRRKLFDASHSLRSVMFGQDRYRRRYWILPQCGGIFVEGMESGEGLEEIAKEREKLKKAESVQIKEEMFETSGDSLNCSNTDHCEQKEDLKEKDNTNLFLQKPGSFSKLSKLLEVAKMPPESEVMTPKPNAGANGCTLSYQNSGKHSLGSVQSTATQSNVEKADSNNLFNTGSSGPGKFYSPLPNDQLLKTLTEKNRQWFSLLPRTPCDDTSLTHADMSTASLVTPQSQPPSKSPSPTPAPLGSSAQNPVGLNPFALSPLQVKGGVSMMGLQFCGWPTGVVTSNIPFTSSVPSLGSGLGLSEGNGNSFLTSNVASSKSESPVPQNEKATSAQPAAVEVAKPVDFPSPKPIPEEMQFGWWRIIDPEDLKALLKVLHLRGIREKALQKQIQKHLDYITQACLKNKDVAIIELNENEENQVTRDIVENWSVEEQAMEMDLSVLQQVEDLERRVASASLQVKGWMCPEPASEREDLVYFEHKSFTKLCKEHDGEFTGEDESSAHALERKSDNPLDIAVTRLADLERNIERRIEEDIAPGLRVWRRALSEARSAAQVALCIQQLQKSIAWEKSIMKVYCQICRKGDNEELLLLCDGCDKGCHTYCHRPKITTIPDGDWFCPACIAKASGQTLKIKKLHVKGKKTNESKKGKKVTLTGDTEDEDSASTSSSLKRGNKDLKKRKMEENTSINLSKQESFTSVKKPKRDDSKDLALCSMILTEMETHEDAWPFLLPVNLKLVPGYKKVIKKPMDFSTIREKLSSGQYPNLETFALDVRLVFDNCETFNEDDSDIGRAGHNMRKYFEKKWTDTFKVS
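BAZ2B 50 nM plus b-H3(5-23)K14Ac 50 nM, PBS pH 7.4/0.01% Tween-20, 30 min RT; compound added (max 110 uM), 30 min RT; streptavidin donor/Ni-chelate acceptor beads 10 ug/mL final, 20 min dark; AlphaScreen read.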
L3MBTL1 block: L3MBTL1 (human) inhibition; AlphaScreen L3MBTL1–H3K9me1 peptide binding; Q9Y468; Potency, µM (top dose mostly 57.1 µM), most hits filed as inhibitors; 230,000 compounds, 0.66% hits; note: nearly all actives have a fitted effect of over 60% in size
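AlphaScreen assay: L3MBTL1 (50 nM final) was preincubated 30 min at room temperature with biotinylated H3(1-15)K9me1 peptide (75 nM final), then 30 min with library compounds; streptavidin donor and nickel chelate acceptor beads (10 ug/mL final) added, 30 min dark.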
HP1b binding inh: inhibitors of HP1-beta chromodomain binding to methylated histone tails; Potency, µM (titrated, usually from 114 µM), actives largely listed as inhibitors; AlphaScreen HP1-beta / biotin-H3K9me3 peptide binding; 390,000 compounds, 0.56% hits; P83916; note: nearly all actives have a fitted effect of over 70% in size
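AlphaScreen: HP1-beta (50 nM) preformed 30 min with biotin-H3(1-18)K9me3 peptide (50 nM) in PBS pH 7.4, 0.01% Tween-20. Compound added for 30 min at RT, then streptavidin donor/nickel chelate acceptor beads (10 ug/mL) for 30 min.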
A number is an active result; n = inactive; u = inconclusive; x = no result given; ! = a repeat was not active; [ ] = another dose, or the depositor's remark. This is a sample that favours compounds with a hit; in the whole collection about 12% have one here. Calls come from the whole dose curve; as a rule, active = well fitted curve in the direction sought with a large enough effect; inconclusive = small, poorly fitted or top-dose-only effect, or another doubt; inactive = no such curve, though single readings can be large; an effect the other way counts as inactive or inconclusive.

SMILES | Sfp PPTase inh | G9a inh | JMJD2A Tudor | BAZ2B block | L3MBTL1 block | HP1b binding inh
N#CC1=C2SCN(Cc3ccccc3)CN2C(=O)CC1c1ccccc1F (centres undefined) | 2µM | 1.8µM | 79µM | n | n | u
Nc1cccc(Cl)c1N1CCOCC1 | n | n[0.0925 µM] | 20µM | n | n | u
Cc1ccc2nc(-c3ccncc3)c(Nc3ccc(C(C)C)cc3)n2c1 | x | n | n | n | x | n
N#CC(=C(/N)Sc1ccccc1N)/C(C#N)=C(\N)Sc1ccccc1N | 56.2µM | 12.6µM | x | x | x | x
COc1ccc(N2CCN(CC(O)COc3ccc4c(c3)CCC4)CC2)cc1 (centres undefined) | n | u | 56.2µM | 35.5µM | x | u
CCCC(=O)Nc1ccc(NC(=O)c2ccccn2)cn1 | n | u | 3.16µM | n | n | n
CC1(C)Cc2c(c(-c3ccco3)nc3sc4c(NCC5CCCO5)ncnc4c23)CO1 (centres undefined) | 20µM | n | u | n | u | n
COc1cc(NC(=O)c2ccc(NC(=O)N3CCSc4ncccc43)cc2)cc(OC)c1 | x | u | n | n | x | n
Cc1ccc(S(=O)(=O)NCC(c2ccc(N(C)C)cc2)N2CCc3ccccc32)cc1C (centres undefined) | x | 5.62µM | 7.08µM | 6.31µM | x | n
COc1cc(C2c3[nH]c4ccccc4c3CC3C(=O)N4C(Cc5c([nH]c6ccccc56)C4c4cc(OC)c(OC)c(OC)c4)C(=O)N32)cc(OC)c1OC (centres undefined) | n | x | x | x | x | x
COc1ccccc1-c1nnc(N)s1 | n | n | n | n | n | n
C=CCOc1ccccc1CN1CCCN(C)CC1 | n | 8.91µM | 10µM | 70.8µM | n | u
CCOCCCNC(=O)c1ccc2c(=O)n(CCc3ccccc3)c(=O)[nH]c2c1 | x | n | n | n | x | n
CS(=O)(=O)C1=NSC2=NC(=O)/C(=C\c3cccn3-c3ccc(Cl)cc3)C(=N)N21 | u | 44.7µM | 44.7µM | 39.8µM | n | u
CCC(C)NCCCOc1ccc([N+](=O)[O-])cc1 (centres undefined) | n | u | 79.4µM | u | n | n
Cc1cccc(N2CCN(C(=O)CN3C(=O)NC(C)(C4CC4)C3=O)CC2)c1C (centres undefined) | x | 56µM | n | n | n | n
Cc1oc(-c2cccc(Cl)c2)nc1CN1CCCC(C(=O)NC(C)c2ccc3c(c2)OCCO3)C1 (centres undefined) | n | 50µM | u | u | x | n
O=C1NCCN1Cc1ccccc1F | n | 44.7µM | n | n | n | n
Cc1ccc(-n2c(=O)[nH]c3cc(C(=O)NCc4ccccc4)ccc3c2=O)cc1 | x | n | n | n | x | n
CN(C)Cc1ccccc1-c1nc(NC2CC2)c2ccccc2n1 | n | n[0.501 µM] | x | x | x | x
Cc1c(C)n(C)c2ccc(C(=O)NCc3cccs3)cc12 | n | 50µM | u | u | n | n
CCCCN(CC)C(=O)c1cc2c(=O)n3ccccc3nc2n1C | x | n | n | n | x | n
NC(=O)C1CCCN(C(=O)c2ccc(-c3cccc(Cl)c3Cl)o2)C1 (centres undefined) | x | u | n | n | n | n
N#Cc1ccc(Nc2ccccc2)c(N)c1 | n | x | n | n | n | n
COc1ccc(C(=O)Oc2c(Sc3ccccc3)c(C)nn2-c2ccccc2)cc1OC | x | u | n | n | x | n
SMILES | Sfp PPTase inh | G9a inh | JMJD2A Tudor | BAZ2B block | L3MBTL1 block | HP1b binding inh
CCOC(=O)c1ccc(N=Cc2nc(-c3ccccc3)oc2OC(C)=O)cc1 | n | 7.94µM | n | n | x | n
CC(=O)Nc1nnc(-c2c(-c3ccccc3Cl)noc2C)o1 | n | n | 17.8µM | u | n | n
CN1CCN(c2ccc(NC(=O)c3ccc(-c4cccc([N+](=O)[O-])c4)o3)cc2)CC1 | n | u | u | 45µM | n[11.4 µM] | u
CCOc1ccc(S(=O)(=O)Nc2ccc(OC)c(Cl)c2)c2cccnc12 | x | n | n | n | x | n
CC[C@]12c3[nH]c4cc(-c5ccco5)ccc4c3CCN1C(=O)[C@@H](CC(=O)NCCC1=CCCCC1)C[C@@H]2C(=O)N1CCN(C(=O)c2ccco2)CC1 | x | x | u | x | 20µM | n
COC(=O)[C@@H]1[C@H]2C[C@H]3c4[nH]c5ccccc5c4CCN3C[C@@H]2CC[C@@H]1O | n | 21.2µM! | u | n | x | n
O=C(NNC(=O)c1cc2ccccc2o1)c1ccc(F)cc1 | x | n[0.501 µM] | n | n | n | n
COc1ccc(-c2cc(C(F)(F)F)nc(-n3cc(Br)cn3)n2)cc1 | 22.4µM | n[12.7 µM] | n | n | x | n
CSc1ccccc1NC(=O)CN(C)C(=O)COc1cccc2cccnc12 | x | x | 22.4µM | x | u | n
CCOc1cccc(-c2cc(C(=O)Nc3ccon3)c3ccccc3n2)c1 | n | 20µM | n | n | x | n
COc1ccc(NC(=O)Cn2c(=O)n(C(C)C)c(=O)c3oc4ccccc4c32)cc1Cl | x | n | n | n | x | n
CC(C)CCNC(=O)c1cnn2c(C(F)(F)F)cc(-c3ccco3)nc12 | 50µM | u | n | u | n | n
CC(C)NC(=O)N1CCCC2(CCN(C(=O)c3cccc(F)c3)CC2)C1 | n | n[12.7 µM] | x | x | x | x
Cc1cnc(CN2CCCC(C(=O)c3ccc4c5c(cccc35)CC4)C2)[nH]1 (centres undefined) | n | u | 50.1µM | u | n | u
COCCNS(=O)(=O)c1cc(C)c(C)cc1C | n | n | n | n | n | n
O=C(CSc1nc2ccc(Cl)cc2[nH]1)c1ccc2c(c1)OCO2 | 79µM | 35µM | 22µM | 50µM | n | n
CCN(c1ccccc1)c1nnc(NC(=O)Nc2ccc(C)cc2)s1 | x | n | n | n | x | n
NC(=O)COC(=O)c1cc(-c2ccco2)nc2ccccc12 | n | 15.8µM | n | n | n | n
COc1ccc(C)cc1NC(=O)c1ccc2c(c1)nnn2C1CCCC1 | x | n | n | n | x | n
Cc1ccc(-c2nc(SCC(=O)N(C)C3CCS(=O)(=O)C3)[nH]c2-c2ccc(C)cc2)cc1 (centres undefined) | n | u | u | 50µM | x | n
COc1ccc(Cl)cc1NC(=O)Cn1nnc2sc(-c3ccccc3)cc2c1=O | x | n | n | n | x | n
COc1ccc(/C=N/NC(=O)c2ccccc2OCc2ccccc2)c(OC)c1 | n | n | n | n | n | n
COc1cccc(OCCCCCN2CCOCC2)c1 | n | n | n | n | n | n
Cc1cc(N/N=C/c2ccncc2)nc2ccccc12 | n | n | u | n | n[11.4 µM] | n
Cc1nc(NC(=O)c2ccco2)sc1-c1csc(Nc2ccc(Cl)cc2Cl)n1 | n | u | u | n | n | n
O=C(CSc1nc(-c2ccc(F)cc2)nc2c1Cc1ccccc1O2)Nc1ccc(C(=O)O)cc1 | n | u | 10µM | 7.94µM | 5.01µM | u
COc1cc(-c2nc3n(n2)C(c2ccncc2)C2=C(CCCC2=O)N3)cc(OC)c1OC (centres undefined) | n | n | n | n | x | n
CC[C@H](C)[C@H](NC(=O)[C@H](C)NC(=O)[C@H](Cc1cnc[nH]1)NC(=O)[C@@H]1CCCN1C(=O)CNC(=O)[C@H](CC(C)C)NC(=O)[C@H](CC(C)C)NC(=O)[C@H](Cc1ccc(O)cc1)NC(=O)CNC(=O)[C@H](C)NC(=O)[C@H](CO)NC(=O)[C@H](CC(N)=O)NC(=O)[C@H](CC(C)C)NC(=O)[C@@H](NC(=O)[C@H](Cc1c[nH]c2ccccc12)NC(=O)CN)[C@@H](C)O)C(=O)N[C@@H](CC(=O)O)C(=O)N[C@@H](CC(N)=O)C(=O)N[C@@H](Cc1cnc[nH]1)C(=O)N[C@@H](CCCNC(=N)N)C(=O)N[C@@H](CO)C(=O)N[C@@H](Cc1ccccc1)C(=O)N[C@@H](CO)C(=O)N[C@@H](CC(=O)O)C(=O)N[C@@H](CCCCN)C(=O)N[C@@H](Cc1cnc[nH]1)C(=O)NCC(=O)N[C@@H](CC(C)C)C(=O)N[C@H](C(N)=O)[C@@H](C)O | n | x | x | x | x | x
O=C1Nc2ccccc2/C1=N\N=C\c1ccc(O)c(O)c1 | u | x | u | 39.8µM | u | 31.6µM
